High-throughput results deposited in PubChem BioAssay by National Center for Advancing Translational Sciences (NCATS).
Hits are enriched below; roughly 2.4% of the tested compounds scored in any of these assays.
D2 antag: HTS Assay for Allosteric Antagonists of the Human D2 Dopamine Receptor: Primary Screen for Antagonists | D(2) dopamine receptor (Homo sapiens), P14416 | actives 2% (n = 340,000) | inhibition, % at 10 µM | AID 485344, 2010 | HEK293 TREx D2 cells, calcium flux, dopamine EC80; in the data active = inhibition above about 30%; inactive = below that, where a call was filed; also: 0% is about no effect
Target sequence (P14416 whole entry, looked up): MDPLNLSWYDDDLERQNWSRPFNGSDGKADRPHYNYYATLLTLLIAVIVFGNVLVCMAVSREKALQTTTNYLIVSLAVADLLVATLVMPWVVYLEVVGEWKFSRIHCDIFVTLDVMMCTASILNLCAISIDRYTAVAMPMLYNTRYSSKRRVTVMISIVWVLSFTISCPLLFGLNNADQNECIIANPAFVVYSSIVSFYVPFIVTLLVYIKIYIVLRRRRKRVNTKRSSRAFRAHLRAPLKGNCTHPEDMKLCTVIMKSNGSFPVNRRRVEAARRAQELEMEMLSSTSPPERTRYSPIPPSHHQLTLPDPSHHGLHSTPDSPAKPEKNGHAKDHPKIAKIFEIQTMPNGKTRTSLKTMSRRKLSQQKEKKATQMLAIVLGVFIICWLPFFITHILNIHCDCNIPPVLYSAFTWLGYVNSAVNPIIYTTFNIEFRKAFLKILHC
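Measurement of antagonist activity uses fluorescent calcium dye in inducible HEK293 T-REx D2 cells: 10 s baseline, compound addition with 180 s read, EC80 dopamine addition with a further 180 s read.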
D2 PAM-1: HTS Assay for Positive Allosteric Modulators of the Human D2 Dopamine Receptor: Primary Screen for Potentiators; D(2) dopamine receptor (Homo sapiens), P14416; HEK293 T-REx D2, calcium flux, EC20 dopamine potentiation; potentiation, % at 10 µM; actives 0.34% (n = 340,000);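 active = potentiation over 3 SD above the plate norm, cut at about 30% in these data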; also: 0% is about no effect
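Primary screen. Calcium kinetics in induced HEK293 T-REx D2 cells: compound pre-addition 180 s, EC20 dopamine, 180 s more.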
D2 PAM-2: Beta-Arrestin HTS for Positive Allosteric Modulators of the Human D2 Dopamine Receptor: Potentiators; D(2) dopamine receptor (Homo sapiens), P14416; DiscoveRx D2 beta-arrestin cells, luminescence, 90 min; 100% = 57 uM dopamine signal; potentiation, % (test concentration not listed); actives 0.23% (n = 360,000); in the data active = potentiation above about 50%; inconclusive = mostly about 30% to 49%
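PathHunter D2 cells, attached overnight at 37 deg C, received compound in DMSO plus dopamine at EC20 (50 nM final) for 90 min at 37 deg C. Beta-arrestin recruitment was read as luminescence after 1 h with detection reagent at ambient temperature.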
D2 ag-1: HTS Assay for Allosteric Agonists of the Human D2 Dopamine Receptor: Primary Screen for Agonists | D(2) dopamine receptor (Homo sapiens), P14416 | HEK293 T-REx D2 cells, calcium flux agonist mode | activation, % at 2 µM | actives 0.53% (n = 340,000);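 active = activation over 3 SD above normal in the single-dose calcium agonist read, cut at about 30% in these data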; also: 0% is about no effect
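HEK293 Trex D2 cells, tetracycline-induced, o/n 30 C 5% CO2; no-wash Ca dye, RT 30–90 min; 10-cycle baseline, 23 nl cpd added, kinetic Ca read 180 s; agonist hits = positive Ca response.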
D2 ag-2: Beta-Arrestin HTS for Positive Allosteric Modulators of the Human D2 Dopamine Receptor: Agonists | DiscoveRx PathHunter D2 beta-arrestin, luminescence, 90 min; 100% = 57 uM dopamine signal | actives 0.084% (n = 360,000) | activation, % (test concentration not listed) | D(2) dopamine receptor (Homo sapiens), P14416; in the data active = activation above about 40%; inconclusive = between about 15% and that limit
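DiscoveRx PathHunter D2 beta-arrestin cells (2,100/well) attached overnight, then compound-stimulated 90 min at 37 C in HBSS/10 mM HEPES/0.1% Tween-20 buffer; beta-galactosidase complementation read by luminescence after 1 h at ambient temperature. Dopamine 57 uM final (EC100) as control.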
Numbers without * were called inactive; ? = inconclusive; / = no result shown.

SMILES	D2 antag	D2 PAM-1	D2 PAM-2	D2 ag-1	D2 ag-2
CN1CCN(C(=S)c2ccc(-c3cccc([N+](=O)[O-])c3)o2)CC1	0	0	-12	-1	-2
COc1ccc(NC(=O)CN2CCN(S(=O)(=O)c3ccc(Br)cc3)CC2)c(OC)c1	-10	-8	-5	0	1
CC1CCC(NC(=O)COC(=O)CSc2ccc(C(N)=O)cc2[N+](=O)[O-])CC1 (stereo not given)	9	-3	-10	0	7
COc1ccc(/C=C2\CC/C(=C\c3ccc(OC)c(OC)c3)C2=O)cc1OC	-3	12	-8	1	-3
C/C=C(\C)C(=O)OC1[C@H](OC(C)=O)C2(CO)C(CC1(C)C)C1=CCC3C4(C)CCC(O[C@@H]5O[C@H](C(=O)O)[C@@H](O[C@@H]6O[C@H](CO)[C@@H](O)[C@H](O)[C@H]6O)[C@H](O)[C@H]5O[C@H]5O[C@H](CO)[C@@H](O)[C@H](O)[C@H]5O)[C@](C)(CO)C4CCC3(C)[C@]1(C)C[C@H]2O (stereo not given in full)	/	/	-63	/	41*
COC(=O)c1ccc(Cn2c(C)c(C(=O)NCc3cccc(C(F)(F)F)c3)sc2=O)o1	/	/	2	/	8
Cc1cccc(C(=O)Nc2nnc(S(=O)(=O)N(C)c3ccccc3C)s2)c1	/	0	/	-1	/
Clc1ccc2c(c1)CCc1cccnc1C2=C1CCNCC1	30*	/	/	/	/
Cc1cc(C)c(NC(=O)COC(=O)c2cccc3c2C(=O)c2ccccc2C3=O)c(C)c1	19	8	55*	1	12
CC(C)(C)OC(=O)N1CCC(c2c(C(=O)Nc3ccc4c(c3)OCCO4)cnn2-c2ccc(F)cc2F)CC1	/	4	/	1	/
CCn1ncc(C2=NOC(C(=O)NCc3ccc(OC)cc3)C2)c1C (stereo not given)	6	-17	-7	31*	2
COc1cc(CN2CCN(C(=O)CC(C)C)CC2)cc(OC)c1OC	-1	2	3	0	1
CC(C)CN1CCN(Cc2cccn2-c2ccccn2)CC1CCO (stereo not given)	9	8	-8	2	-3
CN(C)Cc1c(O)ccc2occ(C(=O)c3ccccc3)c12	-25	54*	-8	0	2
N#Cc1c2c(c(Nc3ccc(O)cc3)n3c1nc1ccccc13)CCC2	14	17	68*	-1	?
CN(C)CC/C=C1\c2ccccc2COc2ccccc21	51*	-25	-34	1	-5
CC(=O)N1CCN(c2ccc(NCc3ccc(C)s3)cc2)CC1	50*	12	5	1	?
COc1ccccc1NC(=O)Cn1c(SCC(=O)N(C)c2ccccc2)nc2ccccc21	/	-2	/	-1	/
Cc1ccc(Oc2cc([N+](=O)[O-])cc3c2C(=O)Nc2ccccc2O3)cc1	30*	14	6	2	2
c1ccc(CCNCCCOc2cccc3ccccc23)cc1	35*	1	-27	1	-7
Cc1c(C(C)NC(=O)Nc2ccc(F)cc2F)cnn1C (stereo not given)	38*	-13	-24	-1	-3
COc1ccc2c(CNC3CCCCCC3)c(C(=O)O)n(Cc3ccccc3F)c2c1	/	-8	/	0	/
O=C1NC(=S)SC1=Cc1cccs1	/	/	-11	/	-7
O=C(C1COc2ccccc2O1)N1CCCC1 (stereo not given)	-6	-3	-8	1	-3
CC1=C(n2nnc([N+](=O)[O-])n2)C(c2cccnc2)C(C#N)=C(N)O1 (stereo not given)	-4	6	110*	1	?
SMILES	D2 antag	D2 PAM-1	D2 PAM-2	D2 ag-1	D2 ag-2
CC(C)C(=O)Nc1sc2c(c1C(N)=O)CCN(Cc1ccccc1)C2	26	-18	-12	3	-7
Cc1c(Cl)cccc1NC(=O)CC1NCCNC1=O (stereo not given)	34*	8	-12	0	-2
COc1cccc(CN2CCN(Cc3ccc(O)c(OC)c3)CC2CCO)c1 (stereo not given)	36*	-8	-18	1	-5
COc1ccc(CNC(=S)Nc2ccc(F)c(Cl)c2)cc1	68*	7	-15	2	1
COC(=O)CC(NS(=O)(=O)c1cccs1)c1ccccc1Cl (stereo not given)	35*	-4	-5	0	-5
CC(=O)c1cccc(NC(=O)CCc2c(C)nc3nc(CN)nn3c2C)c1	/	/	/	0	/
Cc1cc(C)nc(SCC(=O)c2ccc([N+](=O)[O-])cc2)n1	22	-6	76*	0	3
Cc1ccc(C(=O)NCN2CCN(c3ccccc3)CC2)cc1	-16	-36	-29	2	1
Cc1nc2oc3ccccc3c(=O)c2c(=O)n1Cc1ccccc1	31*	-9	-4	1	-1
O=[N+]([O-])c1cccc(-c2ccc(CN3CCCCC3)o2)c1	81*	-27	-19	1	-8
O=c1cnnc(NCc2ccccc2)[nH]1	22	36*	-15	0	-2
COc1ccccc1CN1CC(C(=O)NCc2cccc(Cl)c2)CCC1=O (stereo not given)	36*	-10	-6	0	-3
COC(=O)c1[nH]c2ccccc2c1NC(=O)C(C)N1CCOCC1 (stereo not given)	/	0	-1	/	-3
COc1ccccc1OCCC(=O)OCC(=O)Nc1ccc(Br)cc1F	41*	-21	-15	2	-3
Cc1sc2nc(CSCC(=O)Nc3c(F)cccc3F)[nH]c(=O)c2c1C	2	4	7	0	-2
COc1cccc(C(=O)NC2CCCC2)c1	-1	0	-9	0	6
CCOc1cccc(-c2c(C(=O)N/N=C/c3cccs3)nnn2-c2nonc2N)c1	32*	14	-6	9	-1
Cn1c(SCC(=O)Nc2ccc3c(c2)OCCO3)nnc1-c1ccccn1	-12	6	3	0	0
O=C(O)c1cccnc1C(=O)N1CCc2c([nH]c3ccccc23)C1C(F)(F)F (stereo not given)	-16	6	-52	-2	4
Oc1ccc(C(=S)N2CCCC2)cc1	9	-6	-4	1	-2
COc1ccc(-c2noc(-c3ccc(N4CCN(c5ccccc5OC)CC4)c([N+](=O)[O-])c3)n2)cc1	/	-1	/	-1	/
COc1ccc(OC)c(NC(=O)NCc2ccc(F)cc2)c1	39*	-16	-18	1	0
CCc1nn(CC(=O)NCCN(CC)CC)c(=O)c2cc3occc3n12	/	/	/	-1	/
